Screens deposited in PubChem by several laboratories.
Autophagy mod – modulators of autophagy; MEF GFP-LC3 puncta imaging; test concentration mostly 10 µM; calls only at 10 µM (by protocol); actives 0.98% (n = 190,000); AID 463193;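 active means percentage of spot-positive cells more than 3 SD above its plate mean, without a fluorescence outlier flag or 80% toxicity; inconclusive means no clear call, values can overlap the other calls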
Efa HMGR inh – E. faecalis class II HMG-CoA reductase inhibition. purified E. faecalis HMGR, NADPH absorbance 340 nm kinetic. inhibition, % at 10 µM. actives 0.41% (n = 190,000);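 active means inhibition above a set limit, the median over all tested compounds plus 3 SD, cut at about 9.5% in these data; inconclusive means no clear call, values can overlap the other calls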;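 further: enzyme runs in reverse so mevalonate oxidation gives rising NADPH absorbance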
Insulin prom inh – TRM-6 insulin promoter activity inhibition | inhibition, % at 2 µM | actives 0.9% (n = 130,000) | TRM-6 cells (human fetal islet line), insulin promoter-eGFP reporter, imaging; reporter expression induced with tamoxifen | AID 1273;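 active means inhibition above the mean plus 3 SD, with well images judged a real hit on visual review, cut at about 60% in these data, passing the limit was not always enough; inconclusive means inhibition over the cutoff but images rejected on review; inactive means inhibition not above the cutoff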
Insulin prom up – MIN6 insulin promoter up-regulation; MIN6 insulin promoter-GFP reporter, high-content imaging; active compounds read high; z-score at 5 µM; actives 0.3% (n = 190,000);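 active means z-score above 3 at 5 µM with at least 500 cells counted in the well; inconclusive means wells under 500 cells, flagged as cytotoxic or low count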
Of the large screens only hits and unclear results are named; the others gave an inactive call. The list is not random: actives were taken first. Their share in the collection is about 1.9%.

COc1ccc2oc(=O)c(-c3nnc(NCc4ccco4)s3)cc2c1	Autophagy mod active (no result: Insulin prom inh)
COc1ccc(O)c(/C=N/NC(=S)Nc2cccnc2)c1	none (no result: Insulin prom inh)
COc1cccc(/C=N/NC(=S)Nc2cccnc2)c1	Autophagy mod active
N#C/C(=C\c1cn(-c2ccccc2)nc1-c1cc2ccccc2o1)c1nc2ccccc2[nH]1	Autophagy mod active
FC(F)(F)c1cccc(OCCN2CCN(Cc3ccccc3)CC2)c1	none
CCOC(=O)C1=C(C)NC(C)=C(C(=O)OCC)C1C(=O)OCC(=O)N(CC)C1CCS(=O)(=O)C1 (configuration not stated)	none
CS(=O)(=O)ON=C1CCN(S(=O)(=O)c2ccccc2)CC1	Insulin prom up 3.5 (no result: Insulin prom inh)
Cc1cc2ncn(S(=O)(=O)c3ccc(S(=O)(=O)N4CCOCC4)cc3)c2cc1C	none
O=C(/C=C/c1ccco1)Nc1ccc(Cl)c(S(=O)(=O)N2CCOCC2)c1	none (no result: Autophagy mod, Efa HMGR inh, Insulin prom inh)
Oc1ccc(Cl)cc1C=Nc1ccc2c3c(cccc13)CC2	none
CNC(=S)N(CCc1ccccc1)Cc1cc2cc(OC)c(OC)cc2[nH]c1=O	Insulin prom inh 62
O=C(OCC(=O)N1CCCC1)c1ccccc1OCc1ccccc1	none (no result: Insulin prom up)
Cc1cc(NCCCCO)n2c(nc3ccccc32)c1C#N	none
Cc1nc(-c2ccccc2)sc1C1(C)CC(c2cccc([N+](=O)[O-])c2)=NO1 (configuration not stated)	none (no result: Autophagy mod, Efa HMGR inh, Insulin prom inh)
CCC(=O)Nc1cc(C)c(NC(=O)C23CC4CC(CC(C4)C2)C3)cn1	Insulin prom inh 76 (no result: Insulin prom up)
CCOC(=O)c1sc2nc(C)nc(NCCc3ccccn3)c2c1C	Insulin prom inh 94
Cc1[nH]n(-c2ccccc2)c(=O)c1C(c1ccc(O)c([N+](=O)[O-])c1)c1c(C)[nH]n(-c2ccccc2)c1=O	Insulin prom inh 77 (no result: Efa HMGR inh, Insulin prom up)
CCOC(=O)CC1C(=O)NCCN1S(=O)(=O)c1ccc(C)cc1 (configuration not stated)	none (no result: Insulin prom inh)
Cc1cc(C)c(C)c(S(=O)(=O)N2CCNCC2)c1C	Autophagy mod active (no result: Insulin prom inh)
OCCNc1nc(-c2ccccc2)c2cc(Cl)ccc2n1	Autophagy mod active (no result: Insulin prom up)
COc1ccc(N=C2S/C(=C\c3ccc(OCC(=O)O)cc3)C(=O)N2CCc2c[nH]c3ccccc23)cc1	Efa HMGR inh 10 (no result: Insulin prom inh)
CC(=O)Nc1nc(-c2ccc(Br)s2)cs1	Insulin prom up 5
CCNc1nc(-c2ccc(OC(F)F)cc2)c(C)s1	none (no result: Insulin prom inh)
S=c1[nH]nc(COc2ccc(Cl)cc2)n1Cc1ccco1	none (no result: Insulin prom inh)
Cc1[nH]c2ccccc2c1/C=C/c1nc2ccccc2c(=O)n1-c1ccc([N+](=O)[O-])cc1	Autophagy mod active
Cc1nc2cc(C(F)(F)F)ccc2n1C	Insulin prom inh 75
CCCCCCCC(=O)Nc1ccc(C(=O)N/N=C/c2cccc([N+](=O)[O-])c2)cc1	Autophagy mod active
CN(C)C1=NC(=O)/C(=C\c2ccccc2)S1	Autophagy mod active
Nc1cccc2nc3ccccc3cc12	Autophagy mod active (no result: Insulin prom inh)
Cc1noc(C)c1CSc1nnc(C)c(=O)[nH]1	Insulin prom inh 78.4
FC(F)(F)c1nc2ccccc2[nH]1	none (no result: Autophagy mod, Efa HMGR inh, Insulin prom inh)
O=[N+]([O-])c1cccc(-c2nc3ccc([N+](=O)[O-])cc3[nH]2)c1	Insulin prom inh 92
CCOc1cccc2cc(-c3nnc(NCc4ccco4)s3)c(=O)oc12	none (no result: Insulin prom inh)
O=C(CN1CCc2ccccc2C1)NCC(=O)Nc1ccc(F)cc1	none (no result: Insulin prom inh)
Cc1ccc2oc(=O)c3cc(C(=O)N4CCN(C(=O)c5ccco5)CC4)sc3c2c1	none (no result: Insulin prom inh)
CCOc1ccc(-n2ccnc2SCC(=O)Nc2nnc(CC)s2)cc1	Insulin prom inh 82
Cc1cccc2cc3c(N)c(C(=O)N4CCc5ccccc54)sc3nc12	Autophagy mod active, Insulin prom up 4.4
COCCCn1c(SCc2nnc(-c3ccc(OC)c(OC)c3)o2)nnc1-c1ccncc1	Efa HMGR inh 9.9
Cc1ccc(C2CC(c3ccc(Cl)cc3)=NNC2=O)cc1 (configuration not stated)	none (no result: Insulin prom inh)
CCOC(=O)c1c(CN(CC)CC)oc2ccc(OC)cc12	Efa HMGR inh 11.7
CN(C)CCCNC(=O)c1cc(Br)ccc1O	none (no result: Autophagy mod, Efa HMGR inh, Insulin prom inh)
Cc1nn(C(C)C(=O)NCc2cccs2)c(C)c1[N+](=O)[O-] (configuration not stated)	none (no result: Insulin prom inh)
O=c1[nH]c(SCc2ccc([N+](=O)[O-])cc2)nc2[nH]ncc12	none (no result: Insulin prom inh)
CCOC(=O)c1sc(NC(=O)CSc2nccc(C)n2)nc1C	Efa HMGR inh 19.1 (no result: Insulin prom up)
CCOc1ccc(N2C(=O)S/C(=C\c3cc(OC)c(OC)c(OC)c3)C2=O)cc1	none (no result: Autophagy mod, Efa HMGR inh, Insulin prom inh)
Cc1cccnc1NC(=O)Cn1nc([N+](=O)[O-])cc1C	Efa HMGR inh 13.8 (no result: Insulin prom inh)
Cc1ccc(N2N=C(c3ccc(F)cc3)CC2c2ccco2)cc1 (configuration not stated)	none
O=C1/C(=C/c2cccs2)Sc2ccccc21	Efa HMGR inh 11 (no result: Insulin prom inh)
Cc1ccc(/C=C2\CCC3=C2OC(N)=C(C#N)C3c2ccc(C)cc2)cc1 (configuration not stated)	Autophagy mod active (no result: Insulin prom inh)
COc1ccc(C(=O)c2no[n+]([O-])c2C(=O)c2ccc(OC)cc2)cc1	none
CC1=CC(C)(C)N(S(=O)(=O)c2ccc(C)cc2)c2ccc(C)cc21	Autophagy mod active
Cc1ccc(C)c(N2CCN(c3ccncc3N)CC2)c1	none (no result: Autophagy mod, Efa HMGR inh, Insulin prom inh)
O=C(Nc1ccc(OC(F)F)c(Cl)c1)Nc1ccc2c(c1)OCO2	none
CC(=O)NC1CCN(C(=O)N2CCCC2)CC1	Autophagy mod active
CCCCn1c(C)nc2c(=O)n(C)c(=O)[nH]c21	Insulin prom inh 73
O=C(c1ccc(Br)s1)N1CCN(c2ncccn2)CC1	none
CN(C)c1ccc(/C=N/N2C(=S)SC(C)(C)C2N(O)C(=O)Nc2ccc([N+](=O)[O-])cc2)cc1 (configuration not stated)	none
Cc1ccccc1NS(=O)(=O)c1ccc(OCC(=O)NCc2cccnc2)cc1	Autophagy mod active (no result: Insulin prom inh)
Cc1cc2ccccc2c(=O)[nH]1	none
O=C1c2ccccc2C(=O)N1CC(O)CNc1ccc(Br)cc1 (configuration not stated)	Insulin prom inh 72
CN1C(C(=O)NCc2ccccc2)CC2Cn3c(nc4cc5ccccc5cc43)C21 (configuration not stated)	none (no result: Autophagy mod, Efa HMGR inh, Insulin prom inh)
COc1ccc(NC(=O)CSc2ccc3c4c(cccc24)C(=O)c2ccccc2-3)cc1	Autophagy mod active (no result: Insulin prom up)
CCOc1ccc(C(=O)Nc2cc(C)c3c(=O)oc4ccccc4c3n2)cc1	Autophagy mod active, Insulin prom up inconclusive (no result: Insulin prom inh)
CN(C)C(C)(C)C#CCCCCC#CC(C)(C)N(C)C	Insulin prom inh 71 (no result: Insulin prom up)
COc1ccc(CCC(=O)NCc2cn3ccccc3n2)cc1	none (no result: Autophagy mod, Efa HMGR inh, Insulin prom inh)
CC1(C)CNC(=O)c2sc(NC(=O)c3ccccc3)nc2C1	Efa HMGR inh 14
COc1ccccc1-c1nnc2n1N=C(C)CS2	none
